The values that follow come from PubChem BioAssay (Tox21).

Several values for one entry are separate records, joined by “and”; a condition that tells them apart may be missing. Equal values may be shown once. Inconclusive results are not listed. Activity calls are given as the source filed them. Unless noted, calls follow the shape of the dose curve; as a rule, active = well fitted curve in the direction sought with a large enough effect in the repeat runs; inconclusive = weak or mixed curves; inactive = no such curve, though single readings can be large; an effect the other way counts as inactive or inconclusive.

Experiment [1] can be described thus: qHTS assay for small molecule agonists of the p53 signaling pathway (AID 651631; calls by dose curve; also: nearly all actives have a fitted effect of over 15% in size; also: potency is read from the fitted curve at half-maximal effect). Summed up:
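HCT-116 cells carrying a stable p53 response element–beta-lactamase reporter were plated, rested 5 h at 37 °C, then exposed to compound in DMSO for 16 h at 37 °C; reporter activity was read as FRET substrate fluorescence after 2 h at room temperature.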
(qHTS replaces the single test concentration by a dilution series.)

Experiment [2] can be described thus: qHTS assay for small molecules that induce genotoxicity in human embryonic kidney cells expressing luciferase-tagged ATAD5 (AID 651632). Also: nearly all actives have a fitted effect of over 15% in size. Summed up:
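Test compounds were delivered by pin tool onto HEK293T reporter cells (2,000/well) expressing ATAD5 fused to luciferase. After 16 hr at 37C, 5% CO2, Amplite was added for 30 min at room temperature and luminescence was measured.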

Experiment [3] is described as follows: qHTS assay for small molecule agonists of the p53 signaling pathway - cell viability (AID 651633; calls by dose curve; also: nearly all actives have a fitted effect of over 30% in size; also: potency is read from the fitted curve at half-maximal effect). The method in brief: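 p53RE-bla cells were treated with compound for 16 hours at 37 C. Cytotoxicity was then measured as CellTiter-Glo luminescence after 30 min at room temperature.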
A short description of experiment [4]: qHTS assay for small molecules that induce genotoxicity in human embryonic kidney cells expressing luciferase-tagged ATAD5 - cell viability (AID 651634; calls by dose curve; also: nearly all actives have a fitted effect of over 25% in size; also: potency is read from the fitted curve at half-maximal effect). Summed up: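 Quantitative high-throughput format. HEK293T cells expressing ATAD5 fused to luciferase were plated at 2,000 cells/well and treated 15.5 hr with compound versus DMSO. Viability was determined by fluorescent live-cell protease substrate, 30 min at 37C.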

Experiment [5] in a line: qHTS assay for small molecule disruptors of the mitochondrial membrane potential - cell viability (AID 720634; calls by dose curve;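 also: human HepG2 liver cancer cells; nearly all actives have a fitted effect of over 20% in size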). The method in brief:
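Same-well counter-screen: following the MMP dye addition, CellTiter-Glo was added to 1 hr compound-treated HepG2 cells and luminescence read after 30 min at room temperature.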

A short description of experiment [6]: qHTS assay to test for compound auto fluorescence at 590 nm (red) in HepG2 cells (AID 720674). The method in brief: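 HepG2 cells, 2,000 per well in MEM with 10% FBS, attached overnight at 37 C, then got 23 nL compound or DMSO. After 1 hr at 37 C, 5% CO2, red fluorescence was read at 540/590 nm against Rose Bengal sodium as reference.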
Experiment [7] in a line: qHTS assay to test for compound auto fluorescence at 535 nm (green) in HepG2 cells (AID 720675).
The nature of experiment [8]: qHTS assay to test for compound auto fluorescence at 460 nm (blue) in HEK293 cells (AID 720678). The method in brief: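 After cell attachment (4-5 hr, 37C), compounds were pinned onto HEK293 monolayers in 10% dialyzed FBS medium. The blue channel (405/460 nm) was read following overnight culture. Equivalency was calculated against triamterene.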
Experiment [9] in a line: qHTS assay to test for compound auto fluorescence at 590 nm (red) in HEK293 cells (AID 720679). The method in brief: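 Plates of HEK293 cells (10% dialyzed FBS) are treated with 23 nL compound or DMSO vehicle after a 4-5 hr attachment period, incubated overnight at 37C, and read for red fluorescence at 540/590nm.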
Experiment [10] can be described thus: qHTS assay to test for compound auto fluorescence at 535 nm (green) in HEK293 cells (AID 720680).
A short description of experiment [11]: qHTS assay to test for compound auto fluorescence at 460 nm (blue) in HEK293 cell free culture (AID 720681). The method in brief:
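Compounds were added to cell-free DMEM with 10% FBS and fluorescence read directly. The blue channel used 405 nm excitation and 460 nm emission, with triamterene as the reference fluorophore.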

Experiment [12] in a line: qHTS assay to test for compound auto fluorescence at 535 nm (green) in HEK293 cell free culture (AID 720682). Summed up:
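Read-out: 485/535 nm fluorescence intensity, calibrated against fluorescein. Medium only (DMEM + 10% FBS, no cells); test compound or DMSO vehicle added by pintool before plate reading.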

Experiment [13] is described as follows: qHTS assay to test for compound auto fluorescence at 590 nm (red) in HEK293 cell free culture (AID 720683). Summed up:
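Cell-free wells of DMEM with 10% FBS received compound, and intrinsic fluorescence was read at excitation/emission 540/590 nm. Values expressed as equivalence to Rose Bengal sodium.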

The nature of experiment [14]: qHTS assay to test for compound auto fluorescence at 590 nm (red) in HepG2 cell free culture (AID 720684). Summed up: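 Rose Bengal sodium served as the reference for red signal. Test compounds were dispensed into serum-containing MEM (10% FBS) without cells, and plates were read at 540/590 nm.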
Experiment [15] is described as follows: qHTS assay to test for compound auto fluorescence at 460 nm (blue) in HepG2 cell free culture (AID 720685). Summed up:
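Cell-free plates of MEM plus 10% FBS received 23 nL compound or DMSO vehicle; blue-channel (405/460 nm) intensity scored against triamterene as reference fluorophore.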

Experiment [16] can be described thus: qHTS assay to test for compound auto fluorescence at 535 nm (green) in HepG2 cell free culture (AID 720686).
Experiment [17] can be described thus: qHTS assay to test for compound auto fluorescence at 460 nm (blue) in HepG2 cells (AID 720687). The method in brief: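 HepG2 cells in MEM with 10% FBS, attached overnight at 37 C, were exposed to compound or DMSO for 1 hr at 37 C, 5% CO2. Blue fluorescence was read at 405/460 nm, with triamterene as reference fluorophore.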
Experiment [18] addresses Glucocorticoid receptor (Homo sapiens) (UniProt P04150). As to the kind of experiment: qHTS assay to identify small molecule agonists of the glucocorticoid receptor (GR) signaling pathway (AID 720691; active = well fitted activation curve with a large enough effect in the signal ratio in the repeat runs, not every such curve was filed as active; the % refers to the signal ratio). The conditions noted are these: GR-bla HeLa, beta-lactamase reporter ratio, 18 h; activation: at 62.4 µM (top of the series). The method in brief:
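A HeLa cervical cancer line expressing GR and a glucocorticoid response element-driven beta-lactamase gene is treated with compounds for 18 h; LiveBLAzer B/G FRET substrate is then applied and fluorescence read.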

The nature of experiment [19]: qHTS assay for small molecule disruptors of the mitochondrial membrane potential (AID 720635). Also: potency is read from the fitted curve at half-maximal effect. Summed up: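 HepG2 cells exposed to compound 1 hr at 37C, then Mito-MPS dye 30 min. Ratio read of aggregate (540/590 nm) versus monomer (490/535 nm) fluorescence.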
Experiment [20] has as its target Glucocorticoid receptor (Homo sapiens) (UniProt P04150). The experiment is described as follows: qHTS assay to identify small molecule antagonists of the glucocorticoid receptor (GR) signaling pathway (AID 720692; active = well fitted inhibition curve with a large enough effect in the signal ratio in the repeat runs, not every such curve was filed as active; the % refers to the signal ratio; also: potency is read from the fitted curve at half-maximal effect). Summed up: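 GRE-bla HeLa line, dex-stimulated (5 nM final). Compound exposure 18 h, 37 C. Beta-lactamase FRET read after 2 h RT substrate.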

Glucocorticoid receptor (Homo sapiens), sequence (P04150 whole entry, looked up): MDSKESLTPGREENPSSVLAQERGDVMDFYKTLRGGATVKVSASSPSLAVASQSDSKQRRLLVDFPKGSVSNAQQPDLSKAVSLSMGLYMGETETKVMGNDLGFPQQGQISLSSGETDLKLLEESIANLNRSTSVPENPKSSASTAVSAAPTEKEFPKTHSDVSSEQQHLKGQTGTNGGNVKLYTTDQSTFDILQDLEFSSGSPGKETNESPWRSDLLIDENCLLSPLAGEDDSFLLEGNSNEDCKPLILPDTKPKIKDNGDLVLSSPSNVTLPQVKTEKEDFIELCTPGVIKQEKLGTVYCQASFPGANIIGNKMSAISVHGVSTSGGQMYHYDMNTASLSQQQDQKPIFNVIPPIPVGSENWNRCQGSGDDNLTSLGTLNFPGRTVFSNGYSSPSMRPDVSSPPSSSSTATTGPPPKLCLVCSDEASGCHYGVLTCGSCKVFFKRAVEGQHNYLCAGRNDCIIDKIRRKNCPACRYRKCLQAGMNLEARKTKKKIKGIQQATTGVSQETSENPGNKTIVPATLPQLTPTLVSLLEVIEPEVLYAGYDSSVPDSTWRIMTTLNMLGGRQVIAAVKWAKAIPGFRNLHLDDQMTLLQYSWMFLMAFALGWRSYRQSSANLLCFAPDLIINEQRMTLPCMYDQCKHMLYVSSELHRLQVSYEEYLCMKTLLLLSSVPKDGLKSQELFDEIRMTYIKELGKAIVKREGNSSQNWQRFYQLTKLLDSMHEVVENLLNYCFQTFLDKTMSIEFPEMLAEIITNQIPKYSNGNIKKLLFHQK

As to `O=C1OC(=O)c2cc(-c3ccc4c(c3)C(=O)OC4=O)ccc21`, the Potency entry in [1], in experiment [2], in experiment [3], in experiment [4], in experiment [5] and in experiment [7] was “inactive” throughout. Further, the Potency result in [8], in [11], in experiment [15], in [16], in experiment [17] and in experiment [18] was “inactive” throughout. Further, the outcome in experiment [6], in [9], in [10], in [12], in [13] and in experiment [14] was inactive.
With `Cc1cc(Br)ccc1NC(=O)CCl`, the Potency was 8.63 µM (active) in experiment [1], 43.3 µM (active) in experiment [3] and 54.5 µM (active) in experiment [4]. The Potency entry in [2], in experiment [5], in experiment [7], in experiment [8], in [11] and in experiment [15] was “inactive” in each case. Further, the Potency result in experiment [16], in experiment [17] and in [18] was “inactive” each time. For the same compound, the result in [6], in experiment [9], in [10], in [12], in experiment [13] and in experiment [14] was inactive.
Regarding `CCCC(=O)c1cc(O)c(O)cc1O`, the values for the Potency in experiment [1], in experiment [4] and in experiment [19] were 68.6 µM (active), 30.6 µM (active) and 5.45 µM (active), respectively. The Potency entry in [2], in experiment [3], in [7], in experiment [8], in experiment [11] and in experiment [15] was “inactive” each time. In addition, the Potency result in [16], in experiment [17] and in [18] was “inactive” throughout. Further, the compound was classed as inactive in experiment [6], in experiment [9], in experiment [10], in experiment [12], in experiment [13] and in experiment [14].
Regarding `CC1(C)CCC(NC(=O)[C@@H](N)CCC(=O)O)CC1`, the Potency result in [1], in experiment [2], in experiment [3], in [4], in experiment [5] and in experiment [19] was “inactive” each time. The Potency entry in experiment [8], in experiment [11], in [15], in experiment [16], in experiment [17] and in [18] was “inactive” throughout. Besides, the Potency entry in [20] is “inactive”. For the same compound, the outcome in experiment [6], in [9], in [10], in [13] and in [14] was inactive.
In the case of `c1ccc(-c2ccc(C(c3ccccc3)n3ccnc3)cc2)cc1` (stereo unspecified), the Potency in experiment [1] is 29.8 µM (active); in experiment [20], 23.9 µM (active). For the same compound, the Potency entry in experiment [2], in [4], in experiment [5], in experiment [7], in experiment [8] and in experiment [11] was “inactive” throughout. In addition, the Potency result in experiment [15], in [16] and in [17] was “inactive” in each case. Also, the compound was called inactive in [6], in experiment [9], in experiment [10], in experiment [12] and in experiment [13].
Consider `NCC[C@H](O)C(=O)N[C@@H]1C[C@H](N)[C@@H](O[C@H]2O[C@H](CN)CC[C@H]2N)[C@H](O)[C@H]1O[C@H]1O[C@H](CO)[C@@H](O)[C@H](N)[C@H]1O`, for which the Potency result in experiment [1], in experiment [2], in experiment [3], in experiment [4], in experiment [5] and in experiment [19] was “inactive” throughout. The Potency entry in experiment [8], in experiment [11], in experiment [15] and in [17] was “inactive” in each case. The outcome in [6], in [9], in experiment [10], in experiment [12], in experiment [13] and in experiment [14] was inactive.
On to `COc1cc([C@@H]2c3cc4c(cc3[C@@H](O[C@@H]3O[C@@H]5CO[C@@H](C)O[C@H]5[C@H](O)[C@H]3O)[C@H]3COC(=O)[C@H]23)OCO4)cc(OC)c1O`, for which the Potency in [1] was 1.88 µM (active) and 761 nM (active). For the same compound, the Potency entry in [2], in experiment [3], in experiment [4], in [5], in experiment [7] and in experiment [8] was “inactive” in each case. For the same compound, the Potency result in experiment [11], in experiment [15], in [16] and in [17] was “inactive” each time. In addition, the compound was called inactive in experiment [6], in experiment [9], in experiment [10], in experiment [12], in [13] and in experiment [14].
